Test results reported in PubChem BioAssay (NCATS).
Several values for one entry are separate records, joined by “and”; a condition that tells them apart may be missing. Identical values can stand only once. Inconclusive results are not listed. Entries that show only a call come without a potency. Unmarked numbers belong to inactive results. Activity calls are given as the source filed them. The call rests on the fitted dose curve; in most records, active means well fitted curve in the direction sought with a large enough effect; inconclusive means small, poorly fitted or top-dose-only effect, or another doubt; inactive means no such curve, though single readings can be large; an effect the other way counts as inactive or inconclusive.

How the values were obtained:
[1] = target: Cellular tumor antigen p53 (Homo sapiens) (UniProt P04637); assay: Primary qHTS for small molecule compounds that upregulate eGFP-tagged delta133p53alpha (in N-terminal) cells. (AID 2060322); details: NCI-H358 eGFP-delta133p53alpha fluorescence, 24 h; activation: stronger effect = higher value;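 further: cells pre-induced with doxycycline then dosed without doxycycline; series mostly up to about 56 µM; nearly all actives have a fitted effect of over 75% in size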
Sequence of Cellular tumor antigen p53 (Homo sapiens) (P04637 whole entry, looked up): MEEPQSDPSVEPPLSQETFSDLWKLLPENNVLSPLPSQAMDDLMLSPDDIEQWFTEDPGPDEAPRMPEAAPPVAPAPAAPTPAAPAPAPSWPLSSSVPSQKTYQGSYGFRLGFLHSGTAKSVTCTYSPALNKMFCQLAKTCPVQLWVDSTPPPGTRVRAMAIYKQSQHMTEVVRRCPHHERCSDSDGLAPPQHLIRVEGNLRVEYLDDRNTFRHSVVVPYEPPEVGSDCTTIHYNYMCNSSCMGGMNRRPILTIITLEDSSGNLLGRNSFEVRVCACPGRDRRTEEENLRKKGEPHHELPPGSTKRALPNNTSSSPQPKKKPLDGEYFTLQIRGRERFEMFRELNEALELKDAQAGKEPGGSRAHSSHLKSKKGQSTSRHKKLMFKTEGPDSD
Outline: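 NCI-H358 cells pre-induced 24 h with 10 ng/ml doxycycline for eGFP-delta133p53alpha, plated dox-free and exposed 24 h at 37C to titrated compounds. Fixed, Hoechst-stained; gated GFP peak intensity by laser scanning cytometry, normalized to DMSO (0%) and 57.5 uM 5-azacytidine (100%).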

[2] = target: Aldehyde dehydrogenase, mitochondrial (Homo sapiens) (UniProt P05091); assay: qHTS for Inhibitors of the Aldehyde Dehydrogenase Family (ALDH2) Primary screen (AID 2061308); further: nearly all actives have a fitted effect of over 55% in size
[3] = target: Retinaldehyde dehydrogenase 3 (Homo sapiens) (UniProt P47895); assay: qHTS for Inhibitors of the Aldehyde Dehydrogenase Family (ALDH1A3) Validation screen (AID 2061312); further: nearly all actives have a fitted effect of over 45% in size
[4] = target: Retinaldehyde dehydrogenase 3 (Homo sapiens) (UniProt P47895); assay: qHTS for Inhibitors of the Aldehyde Dehydrogenase Family (ALDH1A3) Primary screen (AID 2061315)
[5] = BET inhibitor-based combinations targeting novel dependencies in MECOM-rearranged (r) AML: SET-2 cell line (AID 2202231); details: SET-2 AML cells viability, CellTiter-Glo luminescence, 48 h; viability: stronger effect = lower value, concentration not given here; further: nearly all actives have a fitted effect of over 35% in size; further: potency means the concentration at half of the fitted maximal effect
Outline: (§1)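 Cells were plated at 500 per well and exposed to an 11-point dose series of each drug for 48 hr. Viability was measured by CellTiter-Glo luminescence, normalized to DMSO and empty-well controls, and summarized as AUC and per-cell-line Z-AUC.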

[6] = BET inhibitor-based combinations targeting novel dependencies in MECOM-rearranged (r) AML: MV-4-11 cell line (AID 2202233); further: nearly all actives have a fitted effect of over 45% in size; further: potency means the concentration at half of the fitted maximal effect
Outline: (§2)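 Activity is given as area under the curve and as Z-AUC, mean-centred within each cell line. It comes from 11-point dose curves normalized to DMSO and empty wells. CellTiter-Glo luminescence was read after 48 hr drug exposure of 500 cells/well.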

[7] = BET inhibitor-based combinations targeting novel dependencies in MECOM-rearranged (r) AML: HNT-34 cell line (AID 2202234); further: nearly all actives have a fitted effect of over 35% in size; further: potency means the concentration at half of the fitted maximal effect
Outline: as §2

[8] = BET inhibitor-based combinations targeting novel dependencies in MECOM-rearranged (r) AML: UCSD-AML1 cell line (AID 2202235); further: nearly all actives have a fitted effect of over 40% in size; further: potency means the concentration at half of the fitted maximal effect
Outline: as §2

[9] = BET inhibitor-based combinations targeting novel dependencies in MECOM-rearranged (r) AML: AML-191 cell line (AID 2202236; further: nearly all actives have a fitted effect of over 35% in size; further: potency means the concentration at half of the fitted maximal effect)
Outline: as §1

[10] = BET inhibitor-based combinations targeting novel dependencies in MECOM-rearranged (r) AML: AML-194 cell line (AID 2202237; further: nearly all actives have a fitted effect of over 40% in size; further: potency means the concentration at half of the fitted maximal effect)
Outline: as §1

[11] = BET inhibitor-based combinations targeting novel dependencies in MECOM-rearranged (r) AML: OCI-AML3 cell line (AID 2202232); details: Potency: OCI-AML3 viability; further: nearly all actives have a fitted effect of over 35% in size; further: potency means the concentration at half of the fitted maximal effect
Outline: as §1

Row | Structure (SMILES) | activation [1] | Potency [2] | Potency [3] | Potency [4] | Potency [5] | Potency [6] | Potency [7] | Potency [8] | Potency [9] | Potency [10] | viability [5] | Potency [11]
1 | Cc1cnc(Nc2cccc(CN3CCOCC3)c2)nc1Nc1cccc(S(=O)(=O)NC(C)(C)C)c1 | 11% | inactive | inactive | inactive | 2.63 µM (active) | 0.332 µM (active) | 1.66 µM (active) | 1.32 µM (active) | 1.66 µM (active) | 1.32 µM (active) | – | –
2 | COc1nc(C)cnc1NS(=O)(=O)c1cccnc1-c1ccc(-c2nnco2)cc1 | 13.1% and 3.34% | inactive | inactive | inactive | – | – | inactive | inactive | inactive | inactive | 115% | inactive
3 | COc1ccc(N(C)c2nc(C)nc3ccccc23)cc1 | 0.477% | inactive | inactive | inactive | 0.0118 µM (active) | 0.0105 µM (active) | – | 0.0118 µM (active) | 0.0093 µM (active) | 0.0105 µM (active) | – | 0.0093 µM (active)
4 | NC(=O)c1cccc2cn(-c3ccc([C@@H]4CCCNC4)cc3)nc12 | 20.3% and 6.68% | inactive | inactive | inactive | 14.8 µM (active) | 4.17 µM (active) | – | – | – | – | – | –
5 | Cn1cc(-c2ccc(F)c(C(F)(F)F)c2)nc1C1CCN(c2ncnc3[nH]ncc23)CC1 | 10% | inactive | inactive | inactive | – | – | – | inactive | – | inactive | 96.6% | 0.742 µM (active)
6 | O=C(O)CC1CCC(c2ccc(-c3ccc(Nc4ccc(C(F)(F)F)nc4)cn3)cc2)CC1 (stereo not drawn) | -9.55% | inactive | inactive | inactive | – | inactive | – | inactive | inactive | inactive | 114% | inactive
7 | Cc1cc(C(=O)N2CCN(c3cccc(Cl)c3)CC2)n(-c2ccccc2)n1 | -1.43% | inactive | inactive | inactive | 9.34 µM (active) | 3.72 µM (active) | – | – | 2.09 µM (active) | 2.63 µM (active) | – | 4.17 µM (active)
8 | NCC(=O)Nc1ccc(-n2nc(C(F)(F)F)cc2-c2ccc3c(ccc4ccccc43)c2)cc1 | -7.41% | inactive | inactive | inactive | 11.8 µM (active) | 4.68 µM (active) | – | inactive | 16.6 µM (active) | – | – | 18.6 µM (active)
9 | CNC(=O)c1ccc(N2C(=S)N(c3cnc(C#N)c(C(F)(F)F)c3)C(=O)C23CCC3)cc1F | -16.4% and 8.59% | inactive | inactive | inactive | – | inactive | inactive | inactive | inactive | inactive | 98% | –
10 | CS(=O)(=O)c1ccc(-c2nnc(/C=C/c3nnc(-c4ccc(C#N)cc4)o3)n2-c2ccccc2Cl)nc1 | -4.77% | inactive | inactive | inactive | – | 10.5 µM (active) | inactive | inactive | – | inactive | 111% | –
11 | COc1ccc(-n2c(SCCCN3C(=O)c4cccc5cccc(c45)C3=O)nnc2-c2ccncc2)cc1 | -13.4% | inactive | inactive | inactive | – | inactive | inactive | inactive | inactive | inactive | – | inactive
12 | Cc1nn(C)c(COc2ccc(N3CCN(S(=O)(=O)N(C)C)CC3)cc2)c1-c1cccc2c(CCCOc3cccc4ccccc34)c(C(=O)O)n(CCN3CCOCC3)c12 | -22.8% | inactive | inactive | inactive | – | 6.61 µM (active) | – | inactive | inactive | inactive | 112% | –
13 | CC(=O)N1CCN(CCOc2ccc(C3CCN(C4=Nn5c(nnc5C(F)(F)F)CC4)CC3)cc2)CC1 | -2.39% | inactive | inactive | inactive | 14.8 µM (active) | – | inactive | inactive | inactive | – | – | –
14 | CCO[C@@H]1OC(=O)C[C@@H]1NC(=O)[C@@H]1CCCN1C(=O)[C@@H](NC(=O)c1ccc(N)c(Cl)c1)C(C)(C)C | -7.64% | inactive | inactive | inactive | – | inactive | inactive | inactive | – | inactive | 112% | –
15 | C[C@H]1Oc2cc(cnc2N)-c2c(nn(C)c2C#N)CN(C)C(=O)c2ccc(F)cc21 | 1.43% and -2.96% | inactive | inactive | inactive | – | 18.6 µM (active) | – | – | 1.32 µM (active) | – | 98.3% | –
16 | CC(C)N(CCCNC(=O)Nc1ccc(C(C)(C)C)cc1)C[C@H]1O[C@@H](n2cc(Br)c3c(N)ncnc32)[C@H](O)[C@@H]1O | -6.7% | inactive | inactive | inactive | – | 20.9 µM (active) | 26.3 µM (active) | inactive | – | 23.5 µM (active) | – | 23.5 µM (active)
